Screening results as filed in PubChem BioAssay.
rCAG binder – r(CAG) repeat RNA binding. TO-PRO-1 dye displacement fluorescence. inhibition, % at 3 µM. 370,000 compounds, 1.3% hits. AID 651821;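 active = inhibition above the plate cutoff, the mean of all test compounds on that plate plus 3 SD, cut at about 35% in these data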;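 also: 0% = DMSO alone and 100% = 100 µM mitoxantrone as full dye displacement; higher means more dye released from RNA so lower well fluorescence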
MPTP inh – inhibitors of mitochondrial permeability transition pore. isolated mouse mitochondria, Ca2+ swelling absorbance, 30 min. AID 602449. 360,000 compounds, 1.4% hits. inhibition, % at 10 µM;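 active = inhibition of 50% or more, scaled per plate between neutral and stimulator controls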;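 also: 0% = DMSO wells given calcium and 100% = 1 mM EGTA wells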
NR3A LBD binder – modulators (binders) of human NR3A ligand-binding domain; NR3A LBD differential scanning fluorimetry, Tm shift; 0% = protein alone, 100% = glycine-bound protein; Tm shift relative to glycine control, % at 25 µM; 340,000 compounds, 2.5% hits;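 active = melting temperature shift of at least 10% of the positive control shift, at one fixed dose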
Myeloid diff MLP – promotes myeloid progenitor differentiation | 360,000 compounds, 1% hits | AID 624256 | calls only at 10 µM | ER-HoxA9 myeloid progenitors, lysozyme-GFP differentiation, flow cytometry;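 active = normalized GFP-positive differentiation at or above the plate's own cutoff, the solvent-only control mean plus 3 SD; inconclusive = no clear call, values can overlap the other calls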;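 also: cells exposed to compound for four days before flow analysis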
FAS TE block – FAS thioesterase (human) inhibition; P49327; inhibition, % at 15 µM; 360,000 compounds, 0.67% hits; recombinant FAS-TE, OMFH fluorogenic substrate, fluorescence endpoint;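 active = compounds whose normalised, plate-corrected inhibition of enzyme fluorescence in the single-dose primary screen is 50% or more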;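 also: 0% = DMSO with enzyme and 100% = substrate without enzyme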
Numbers without * were called inactive; i = inactive; u = inconclusive; x = no result given; + = active, no number. Rows were chosen to be rich in hits. Some 5.7% of all compounds tested hit in one or more screens of this group.

SMILES	rCAG binder	MPTP inh	NR3A LBD binder	Myeloid diff MLP	FAS TE block
Cc1ccc([C@@H]2C[C@H]3[C@@H](CN2S(=O)(=O)c2ccc(Cl)cc2)C(=O)C[C@@H](c2ccccc2F)N3S(=O)(=O)c2ccc(C)cc2)cc1	14	-1	x	i	19
COC(=O)c1ccc(NC(=O)CSc2nc3ccc(N4C(=O)C5C6C=CC(C6)C5C4=O)cc3s2)cc1 (stereo not drawn)	15	6	12*	i	41
Cc1ccccc1C(=O)NCCN1CCC2(CC1)C(=O)NCN2c1ccccc1	1	x	x	x	x
COC(=O)C1=C(c2cccc(OCc3ccccc3)c2)C[C@@H]2CC[C@H]1N2C(=O)NCc1ccc(OC)cc1	2	1	-2	+	21
O=C(c1cc(C(=O)NCc2ccc(Cl)cc2)c(=O)n(Cc2ccc(Cl)cc2)c1)c1cc(F)ccc1O	6	33	18*	i	25
Cc1cccc(N2C(=O)/C(=C/c3ccc(CN(CCC#N)S(C)(=O)=O)o3)C(=O)NC2=S)c1	66*	-2	-8	i	-6
CNc1ccc2nc3ccccc3[n+](C)c2c1	-3	17	12*	u	-2
CC/C(CC(c1ccccc1)c1c(O)c2ccccc2oc1=O)=N\NC(N)=S (stereo not drawn)	1	1	0	i	-10
CC(C)CCNC(=O)c1c(N)n(Cc2ccc3c(c2)OCO3)c2nc3ccccc3nc12	23	5	32*	i	26
CCN1C[C@]2(COC(=O)c3ccccc3N)CC[C@H](OC)C34[C@@H]5C[C@H]6[C@H](OC)[C@@H]5[C@](O)(C[C@@H]6OC)[C@@](O)([C@H]13)[C@@H](OC)[C@@H]42	-12	0	10*	i	-6
Cc1ccc(C2C(S(C)(=O)=O)=C(O)C(=O)N2c2ccccc2)cc1 (stereo not drawn) (tested in a mixture with another compound)	8	-1	7	i	-7
C#C[C@]1(O)CC[C@H]2[C@@H]3CCC4=Cc5nc6nc7ccccc7n6cc5C[C@]4(C)[C@H]3CC[C@@]21C	7	-1	-1	+	19
O=c1c2ccccc2nc(-c2ccccc2)n1-n1cccc1	0	0	11*	i	1
COCCNC(=O)c1c(N)n(CCC(C)C)c2nc3ccccc3nc12	3	-2	-7	i	12
CN1C2CCC1C(C(=O)Oc1ccccc1)C(c1ccc(Cl)cc1)C2 (stereo not drawn)	0	x	x	x	x
Cc1cccc2nc(-c3ccccc3)c(-c3ccc(CN4CCC(n5c(=O)[nH]c6ccccc65)CC4)cc3)nc12	14	3	x	i	44
CO[C@H]1C=CCCC=CC(=O)O[C@H]([C@H](C)C(=O)CCCC2CC(=O)NC(=O)C2)C(C)=C[C@@H](C)[C@@H]1O	2	0	x	i	-7
COc1ccc([C@@H]2C[C@H]3[C@@H](CN2)CON3C)cc1	2	x	x	x	x
CSCCC(c1nnnn1C1CCCCC1)N1CCC(n2c(=O)[nH]c3ccccc32)CC1 (stereo not drawn)	3	-1	x	i	4
CC[C@]12CCN(CC3(O)CC3)C(Cc3ccc(O)cc31)C2(C)C	3	x	x	x	x
CCOC(=O)C(O)(c1cn(C)c2ccccc12)C(F)(F)F (stereo not drawn)	1	0	1	i	-3
OCCNc1c2c(nc3ccccc13)CCCC2	3	1	12*	i	-7
CC(C)(C)NC(=O)C1CN=C(c2ccccc2)c2cc(Cl)ccc2N1C(=O)C1CCC1 (stereo not drawn)	3	x	x	x	x
CC(=O)Nc1ccc(S(=O)(=O)N2Cc3ccccc3-n3nncc3C2)cc1	3	-3	x	+	-5
CCCCCCCCn1sccc1=O	3	-6	3	+	-8
SMILES	rCAG binder	MPTP inh	NR3A LBD binder	Myeloid diff MLP	FAS TE block
CCC(C)(O)C(=O)OC1C(=O)OC2CC3C(C)=CC(O)C(O)C3(C)C3C4(O)OCC23C1C(C)C4O (stereo not drawn)	-4	0	x	i	-3
CC(NC(=O)OCc1ccccc1)P(=O)(Oc1ccccc1)Oc1ccccc1 (stereo not drawn)	-4	x	x	x	x
CN1CCN(c2nc(N)c(Br)c(Cl)n2)CC1	-2	-1	14*	+	-1
O=c1[nH]c(O)c(/C=C2/C=CC(c3cc(Cl)ccc3Cl)=N2)c(=O)[nH]1	16	1	-3	+	-5
CN1CCN(c2ccc(S(=O)(=O)C(F)(F)F)cc2[N+](=O)[O-])CC1	-6	0	15*	i	-2
NS(=O)(=O)c1ccc(N=Cc2c(O)n(C3CCCCC3)c(=O)n(C3CCCCC3)c2=O)cc1	9	6	14*	i	27
NC(N)=N/N=C/c1ccc(N(c2ccccc2)c2ccccc2)cc1	30	1	22*	x	-101
